Data published in PubChem BioAssay AID1159580 (chemical genetic matrix, 2015).
Screen size: about 5,500 compounds; about 2,000 (36%) were called active. Roughly 18% stayed inconclusive and do not appear here. Rule as the data show it: active = normalized growth mostly below about 0.91 (no sharp cut-off); inconclusive = no clear call, values can overlap the other calls; inactive = mostly above about 0.92. This is one part of the list.

Experiment: chemical genetic growth profiling, strain panel (AID 1159580);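 also: tested at 20 µM; growth read once vehicle control cultures reached saturation at 30 °C; 1 = growth at the plate median or of vehicle wells; lower values mean less growth of the strain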
Details: growth OD

Measured: normalized growth

C/C=C/c1ccc2c(c1)OCO2
inactive: S. cerevisiae deletion strains, locus YJR075W, strain HOC1, hits give low values 1.01 | S. cerevisiae deletion strains, locus YKL009W, strain mrt4, hits give low values 1.02 | S. cerevisiae deletion strains, locus YKL068W, hits give low values 1 | S. cerevisiae deletion strains, locus YKL085W, strain MDH1 (second series), hits give low values 1.01 | S. cerevisiae deletion strains, locus YKL085W, strain MDH1, hits give low values 1.01 | S. cerevisiae deletion strains, locus YKL160W, strain elf1, hits give low values 1 | S. cerevisiae deletion strains, locus YKL190W, strain CNB1, hits give low values 1.01 | S. cerevisiae deletion strains, locus YKR001C, strain vps1, hits give low values 1.05 | S. cerevisiae deletion strains, locus YKR026C, strain gcn3, hits give low values 0.997 | S. cerevisiae deletion strains, locus YKR091W, strain srl3, hits give low values 1.01 | S. cerevisiae deletion strains, locus YLL001W, strain dnm1, hits give low values 1.01 | S. cerevisiae deletion strains, locus YLL026W, hits give low values 1.02 | S. cerevisiae deletion strains, locus YLL041C, strain sdh2, hits give low values 1.02 | S. cerevisiae deletion strains, locus YLR027C, strain aat2, hits give low values 1.02 | S. cerevisiae deletion strains, locus YLR039C, strain RIC1, hits give low values 1.07 | S. cerevisiae deletion strains, locus YLR058C, strain SHM2, hits give low values 1.01 | S. cerevisiae deletion strains, locus YLR102C, strain apc9, hits give low values 1.01 | S. cerevisiae deletion strains, locus YLR113W, strain HOG1, hits give low values 0.976 | S. cerevisiae deletion strains, locus YLR221C, strain rsa3, hits give low values 0.994 | S. cerevisiae deletion strains, locus YLR258W, strain gsy2, hits give low values 1.02 | S. cerevisiae deletion strains, locus YLR262C, strain YPT6 (second series), hits give low values 1 | S. cerevisiae deletion strains, locus YLR262C, strain YPT6, hits give low values 1.05 | S. cerevisiae deletion strains, locus YLR268W, strain sec22, hits give low values 1.04 | S. cerevisiae deletion strains, locus YLR320W, strain mms22, hits give low values 1.01 | S. cerevisiae deletion strains, locus YLR330W, strain CHS5, hits give low values 1.02 | S. cerevisiae deletion strains, locus YLR342W, strain FKS1 (second series), hits give low values 1.03 | S. cerevisiae deletion strains, locus YLR342W, strain FKS1, hits give low values 1.02 | S. cerevisiae deletion strains, locus YLR357W, strain rsc2, hits give low values 1.03 | S. cerevisiae deletion strains, locus YLR370C, strain arc18, hits give low values 1.02 | S. cerevisiae deletion strains, locus YLR371W, strain rom2, hits give low values 1.01 | S. cerevisiae deletion strains, locus YLR384C, strain iki3, hits give low values 1.03 | S. cerevisiae deletion strains, locus YLR418C, strain cdc73, hits give low values 1 | S. cerevisiae deletion strains, locus YML016C, strain PPZ1, hits give low values 1.01 | S. cerevisiae deletion strains, locus YML032C, strain rad52, hits give low values 0.996 | S. cerevisiae deletion strains, locus YML120C, strain ndi1, hits give low values 1.03 | S. cerevisiae deletion strains, locus YML124C, strain tub3, hits give low values 1 | S. cerevisiae deletion strains, locus YMR058W, strain fet3, hits give low values 1.02 | S. cerevisiae deletion strains, locus YMR078C, strain ctf18, hits give low values 1.01 | S. cerevisiae deletion strains, locus YMR125W, strain sto1, hits give low values 1.03 | S. cerevisiae deletion strains, locus YMR129W, hits give low values 1.02 | S. cerevisiae deletion strains, locus YMR205C, strain PFK2, hits give low values 1.02 | S. cerevisiae deletion strains, locus YMR223W, strain ubp8, hits give low values 0.99 | S. cerevisiae deletion strains, locus YMR231W, strain pep5, hits give low values 1.02 | S. cerevisiae deletion strains, locus YMR263W, strain SAP30, hits give low values 1.01 | S. cerevisiae deletion strains, locus YMR307W, strain GAS1, hits give low values 0.986 | S. cerevisiae deletion strains, locus YNL067W, strain RPL9B, hits give low values 1.01 | S. cerevisiae deletion strains, locus YNL071W, strain lat1, hits give low values 1.02 | S. cerevisiae deletion strains, locus YNL153C, strain GIM3, hits give low values 1.03 | S. cerevisiae deletion strains, locus YNL183C, strain NPR1, hits give low values 0.948 | S. cerevisiae deletion strains, locus YNL209W, strain ssb2, hits give low values 1.02 | S. cerevisiae deletion strains, locus YNL233W, strain BNI4, hits give low values 1.02 | S. cerevisiae deletion strains, locus YNL248C, strain rpa49, hits give low values 0.998 | S. cerevisiae deletion strains, locus YNL250W, strain rad50, hits give low values 1.01 | S. cerevisiae deletion strains, locus YNL271C, strain bni1, hits give low values 1.01 | S. cerevisiae deletion strains, locus YNL298W, strain CLA4, hits give low values 1.01 | S. cerevisiae deletion strains, locus YNL307C, strain MCK1, hits give low values 1.02 | S. cerevisiae deletion strains, locus YNL322C, strain KRE1 (second series), hits give low values 1.02 | S. cerevisiae deletion strains, locus YNL322C, strain KRE1, hits give low values 1.01 | S. cerevisiae deletion strains, locus YNR049C, strain mso1, hits give low values 1.02 | S. cerevisiae deletion strains, locus YNR052C, strain pop2, hits give low values 0.996 | S. cerevisiae deletion strains, locus YOL006C, strain TOP1, hits give low values 1.16 | S. cerevisiae deletion strains, locus YOL012C, strain htz1 1.12 | S. cerevisiae deletion strains, locus YOL147C, strain pex11, hits give low values 1 | S. cerevisiae deletion strains, locus YOR001W, strain rrp6, hits give low values 1.01 | S. cerevisiae deletion strains, locus YOR061W, strain CKA2, hits give low values 1.01 | S. cerevisiae deletion strains, locus YOR069W, strain VPS5, hits give low values 1.01 | S. cerevisiae deletion strains, locus YOR070C, strain gyp1, hits give low values 1.02 | S. cerevisiae deletion strains, locus YOR080W, strain dia2, hits give low values 1.03 | S. cerevisiae deletion strains, locus YOR083W, strain WHI5, hits give low values 0.993 | S. cerevisiae deletion strains, locus YOR106W, strain vam3, hits give low values 1.01 | S. cerevisiae deletion strains, locus YOR136W, strain idh2, hits give low values 0.999 | S. cerevisiae deletion strains, locus YOR144C, strain elg1, hits give low values 0.998 | S. cerevisiae deletion strains, locus YOR184W, strain ser1, hits give low values 0.994 | S. cerevisiae deletion strains, locus YOR231W, strain MKK1, hits give low values 0.959 | S. cerevisiae deletion strains, locus YOR265W, strain rbl2, hits give low values 1.02 | S. cerevisiae deletion strains, locus YOR270C, strain vph1, hits give low values 1.03 | S. cerevisiae deletion strains, locus YOR290C, strain snf2, hits give low values 0.999 | S. cerevisiae deletion strains, locus YOR316C, strain cot1, hits give low values 1.01 | S. cerevisiae deletion strains, locus YPL051W, strain arl3, hits give low values 1.01 | S. cerevisiae deletion strains, locus YPL055C, strain LGE1, hits give low values 1.03 | S. cerevisiae deletion strains, locus YPL078C, strain atp4, hits give low values 1.01 | S. cerevisiae deletion strains, locus YPL106C, strain sse1, hits give low values 1 | S. cerevisiae deletion strains, locus YPL240C, strain hsp82, hits give low values 1.02 | S. cerevisiae deletion strains, locus YPL241C, strain CIN2, hits give low values 1.01 | S. cerevisiae deletion strains, locus YPL256C, strain CLN2, hits give low values 0.962 | S. cerevisiae deletion strains, locus YPR119W, strain clb2, hits give low values 1.01 | S. cerevisiae deletion strains, locus YPR141C, strain kar3, hits give low values 1.01 | S. cerevisiae deletion strains, locus YPR163C, strain tif3, hits give low values 1 | S. cerevisiae deletion strains, locus YPR167C, strain met16, hits give low values 1.02 | S. cerevisiae deletion strains, strain wtn01, hits give low values 1.06 | S. cerevisiae strains, strain wild type, hits give low values 1.01
